{"source": "PubChem BioAssay (Tox21)", "note": "Records with an inconclusive call do not appear. Active and inactive are the calls of the source. Calls come from the whole dose curve; as a rule, active = well fitted activation curve with a large enough effect in the signal ratio in the repeat runs (not every such curve was filed as active); inconclusive = weak or mixed curves; inactive = flat fitted curve, though single readings scatter; the % refers to the signal ratio."}
{"experiment": "qHTS assay to identify small molecule agonists of the hypoxia (HIF-1) signaling pathway (AID 1224846)", "conditions": "HRE-bla ME-180 cells, beta-lactamase ratio, 17 h; series mostly up to 76.8 µM", "source_text": "U.S. Tox21 Program National Center for Advancing Translational Sciences [NCATS] NIH Chemical Genomics Center [NCGC] U.S. Environmental Protection Agency [EPA] National Institutes of Environmental Health Sciences [NIEHS] National Toxicology Program [NTP] U.S. Food and Drug Administration [FDA] Tox21 Assay Overview: Hypoxia-inducible factor-1 (HIF-1) is the major hypoxia-regulated transcription factor that controls cellular responses to low oxygen concentration. HIF-1 is composed of two subunits: hypoxia responsive HIF-1-alpha and constitutively expressed HIF-1-beta, which is also known as aryl hydrocarbon receptor nuclear translocator. During hypoxic conditions, HIF-1-alpha heterodimerizes with HIF-1-beta and translocates into the nucleus where the HIF-1 complex binds to the hypoxia-response element (HRE) and activates expression of target genes such as VEGF (vascular endothelial growth factor). The HIF-1 pathway is essential to normal growth and development, and is involved in the pathophysiology of cancer, inflammation, and ischemia. Using a beta-lactamase reporter-gene under control of the hypoxia response element, a cell-based assay [CellSensor(TM) HRE-bla ME-180 from Life Technologies, Carlsbad, CA] was used to measure hypoxia-induced signaling. Tox21 10K library compounds were measured for their ability to induce the reporter gene activity.\nTox21 Assay Protocol Summary: HRE-bla ME-180 cells were dispensed at 2,000 cells per well in 6 uL of assay medium containing 0.5% dialyzed FBS into black wall/clear-bottom 1536-well plates using a Multidrop Combi (Thermo Scientific, Waltham, MA) dispenser. After the assay plates were incubated at 37C and 5% CO2 for 5 hrs, 23 nL of compounds dissolved in DMSO, positive controls or DMSO only was transferred to each well of the assay plate using a Pintool station (Kalypsys, San Diego, CA). The assay plates were incubated at 37C and 5% CO2 for 17 hrs. One uL of LiveBLAzerTM B/G FRET substrate (CCF4-AM) (Life Technologies) was added to each well using a Flying Reagent Dispenser (Aurora Discovery, San Diego, CA)."}
{"smiles": "CC(C)C(=O)OCCOc1ccccc1", "outcome": "inactive"}
{"smiles": "C1CCCCC1", "outcome": "inactive"}
{"smiles": "CNC1CCCN(c2c(F)cc3c(=O)c(C(=O)O)cn(C4CC4)c3c2OC)C1", "note": "(stereo not given)", "outcome": "inactive"}
{"smiles": "CCCCCCCCCCCCCCCC(=O)OCC", "outcome": "inactive"}
{"smiles": "Cc1cccc2sc(N)nc12", "outcome": "inactive"}
{"smiles": "O=C1OC[C@H](Cc2cccc(O)c2)[C@H]1Cc1cccc(O)c1", "outcome": "inactive"}
{"smiles": "c1ccc(CNc2ncnc3c2ncn3C2CCCCO2)cc1", "note": "(stereo not given)", "outcome": "inactive"}
{"smiles": "[Cl][Nd]([Cl])[Cl]", "outcome": "inactive"}
{"smiles": "COc1cc(C(C)=O)ccc1OCCCN1CCC(c2noc3cc(F)ccc23)CC1", "outcome": "inactive"}
{"smiles": "COc1ccc(CCN(C)CCCN2CCc3cc(OC)c(OC)cc3CC2=O)cc1OC", "outcome": "inactive"}
{"smiles": "CSSc1ccoc1C", "outcome": "inactive"}
{"smiles": "CC(C)(C)S", "outcome": "inactive"}
{"smiles": "COc1cc(OC)c2ccc(=O)oc2c1", "outcome": "inactive"}
{"smiles": "CC(=O)NNC(C)=O", "outcome": "inactive"}
{"smiles": "COc1ccc(N)c([N+](=O)[O-])c1", "outcome": "inactive"}
{"smiles": "CC(CN(CCN(CC(C)OCCO)CC(C)OCCO)CC(C)OCCO)OCCO", "note": "(stereo not given)", "outcome": "inactive"}
{"smiles": "Cc1ccc2c(c1)CCCN2", "outcome": "inactive"}
{"smiles": "CCN(Cc1cccc(S(=O)(=O)O)c1)c1ccc(C(=C2C=CC(=[N+](CC)Cc3cccc(S(=O)(=O)O)c3)C=C2)c2ccc(O)cc2S(=O)(=O)[O-])cc1", "outcome": "inactive"}
{"smiles": "O=C(O)CCCc1c[nH]c2ccccc12", "outcome": "inactive"}
{"smiles": "CC(C)(C)CCCCCCOC(=O)c1ccccc1C(=O)OCCCCCCC(C)(C)C", "outcome": "inactive"}
{"smiles": "Cc1ccc(N(CCO)CCO)cc1", "outcome": "inactive"}
{"smiles": "CCCCCCOC(=O)CCCCC", "outcome": "inactive"}
{"smiles": "O=c1[nH][nH]c(=O)c2cc([N+](=O)[O-])ccc12", "outcome": "inactive"}
{"smiles": "CC(=O)OCCC(C)CC(C)(C)C", "note": "(stereo not given)", "outcome": "inactive"}
{"smiles": "Cc1c[nH]c2ccccc12", "outcome": "inactive"}
{"smiles": "O=C1CC[C@@H](C(=O)O)N1", "outcome": "inactive"}
{"smiles": "O=S(=O)(Cl)c1c(Cl)cccc1Cl", "outcome": "inactive"}
{"smiles": "COc1cc(NCc2ccc3nc(N)nc(N)c3c2C)cc(OC)c1OC", "outcome": "inactive"}
{"smiles": "COc1ccc(-n2nc(C(F)F)cc2-c2ccc(S(C)=O)cc2)cc1", "note": "(stereo not given)", "outcome": "inactive"}
{"smiles": "COc1ccc(C(=O)NCc2ccc(OCCN(C)C)cc2)cc1OC", "outcome": "inactive"}
{"smiles": "O=c1[nH]c2cc(C(F)(F)F)c(N3CCOCC3)cc2n(CP(=O)(O)O)c1=O", "outcome": "inactive"}
{"smiles": "O=C(O)CO", "outcome": "inactive"}
{"smiles": "CCSC(=O)N(CC)CC", "outcome": "inactive"}
{"smiles": "c1ccc(CCCc2ccncc2)cc1", "outcome": "inactive"}
{"smiles": "C=C(C)C(=O)OCCC(F)(F)C(F)(F)C(F)(F)C(F)(F)C(F)(F)C(F)(F)F", "outcome": "inactive"}
{"smiles": "COC(=O)c1sccc1S(N)(=O)=O", "outcome": "inactive"}
{"smiles": "O=C(O)CCC(=O)c1ccc(-c2ccccc2)cc1", "outcome": "inactive"}
{"smiles": "C=CC(=O)O", "outcome": "inactive"}
{"smiles": "Nc1ccc(F)cc1", "outcome": "inactive"}
{"smiles": "O=C(Nc1ccc(C(=O)O)c(O)c1)c1ccccc1", "outcome": "inactive"}
